Source: PubChem BioAssay AID1851 (National Center for Advancing Translational Sciences (NCATS), 2009)
About 5,800 (36%) of roughly 16,000 compounds were called active. Another 23% or so got no clear call; they are omitted. Some of the results follow. Unmarked numbers belong to inactive results. Calls follow the shape of the dose curve; as a rule, active = well fitted curve in the direction sought with a large enough effect; inconclusive = small, poorly fitted or top-dose-only effect, or effect the other way; inactive = no such curve, though single readings can be large or run the other way.
% is scaled to controls: 0 for no effect and ±100 for the full control effect.

The compounds below were run against Cytochrome P450 2C19 (Homo sapiens) (UniProt P33261) (assay: Cytochrome panel assay with activity outcomes). Conditions: recombinant CYP, pro-luciferin dealkylation, luminescence, p450-cyp2c19; series mostly up to 57.1 µM.
Cytochrome P450 2C19 (Homo sapiens), sequence (P33261 whole entry, looked up): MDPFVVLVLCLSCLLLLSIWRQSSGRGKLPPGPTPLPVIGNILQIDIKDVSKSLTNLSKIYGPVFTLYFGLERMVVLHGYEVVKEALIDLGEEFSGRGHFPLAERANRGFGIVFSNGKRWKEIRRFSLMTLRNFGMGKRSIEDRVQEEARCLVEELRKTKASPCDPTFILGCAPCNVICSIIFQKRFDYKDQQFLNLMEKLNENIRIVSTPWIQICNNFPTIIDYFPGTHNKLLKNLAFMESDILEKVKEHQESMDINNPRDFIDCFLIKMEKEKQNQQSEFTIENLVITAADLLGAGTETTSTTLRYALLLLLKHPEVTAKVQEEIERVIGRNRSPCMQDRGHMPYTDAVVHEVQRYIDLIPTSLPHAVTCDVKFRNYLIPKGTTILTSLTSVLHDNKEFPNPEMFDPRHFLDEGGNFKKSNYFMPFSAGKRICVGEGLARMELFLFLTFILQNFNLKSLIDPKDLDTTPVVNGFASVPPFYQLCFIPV
For `Cc1noc(C)c1-c1cncnc1N(C)Cc1ccco1`, the AC50 was 2.51 µM (active). In the case of `O=C1CCCC=C1[C@@H](O)CCOC(c1ccccc1)(c1ccccc1)c1ccccc1`, the AC50 was 0.251 µM (active). For `COc1cc(N)c(Cl)cc1C(=O)NC1CCN(Cc2ccccc2)CC1`, the AC50 was “inactive”. `O=C(CS(=O)(=O)c1cccc(Cl)c1)Nc1ccccc1Cl` was tested, and the AC50 was 2.51 µM (active). `COc1ccc(-c2ccc(=N)n(CCCC(=O)O)n2)cc1` was tested, and the AC50 was 0.158 µM (active). For `N[C@H](Cc1ccc(Cl)cc1)C(=O)O`, the AC50 was “inactive”. `Cc1n[nH]c(=O)[nH]c1=O` was tested, and the AC50 was “inactive”. In the case of `COc1ccc(F)cc1S(=O)(=O)NC(Cc1ccccc1)C(N)=O` (stereo not given), the AC50 was 7.08 µM (active). With `COc1ccc(S(=O)(=O)N2CC3C4C=CC(C4)C3C2)cc1` (stereo not given) the AC50 was 0.891 µM (active). With `N#Cc1ccc(CN2CCC3(CC2)CCN(C(=O)c2ccncc2)CC3)cc1` the AC50 was “inactive”. In the case of `COc1ccc2c(C=Nc3c(C)n(C)n(-c4ccccc4)c3=O)c(O)n(Cc3ccco3)c(=O)c2c1`, the AC50 was 10 µM (active). In the case of `CC(C)C(=O)Nc1ccc(Sc2ccc(F)cc2)cc1`, the AC50 was 7.94 µM (active). With `Cc1nc(NC(=O)c2ccccc2)sc1-c1csc(Nc2cccc(Cl)c2)n1` the AC50 was 0.562 µM (active). `COc1cnc(SCc2ccc(Cl)cc2)nc1Cl` was tested, and the AC50 was 1.58 µM (active). For `Cc1cccc(-c2nc(CN3CCCC(C(=O)NC4CCCCC4)C3)c(C)o2)c1` (stereo not given), the AC50 was 22.4 µM (active). For `Nc1nc(Cl)nc2c1ncn2[C@@H]1O[C@@H](CO)[C@@H](O)[C@H]1O`, the AC50 was “inactive”. For `CCN(c1nc(N)c(C(=O)N=C(N)N)nc1Cl)C(C)C`, the AC50 was “inactive”. In the case of `COc1ccc([C@@H]2CNC(=O)C2)cc1OC1CCCC1`, the AC50 was “inactive”. For `Cc1cccc(CNc2ncnc3ccc(-c4cccc(C#N)c4)cc23)c1`, the AC50 was “inactive”. For `CN1CCN(c2ncncc2-c2ccc(C(=O)N(C)C)cc2)CC1`, the AC50 was “inactive”. With `O=C(CS(=O)c1cccc(Cl)c1)Nc1ccccc1Cl` (stereo not given) the AC50 was 2.51 µM (active). `CCOC(=O)c1ccc(N/C(=N\S(=O)(=O)c2ccccc2C)c2ccccc2)cc1` was tested, and the AC50 was 7.94 µM (active). In the case of `CS(=O)(=O)N1CCC2(CC1)CN(c1ncccn1)C2`, the AC50 was “inactive”. In the case of `NC(=NC1C2CC3CC(C2)CC1C3)Nc1ccc(I)cc1` (stereo not given), the AC50 was 5.01 µM (active). In the case of `CN1CCCC[C@@H]1CCN1c2ccccc2Sc2ccc(S(C)=O)cc21` (stereo not given in full), the AC50 was “inactive”. In the case of `CN1C(=O)C(CC(N)=O)N(NC(=O)c2ccc(Cl)cc2)C1=S` (stereo not given), the AC50 was “inactive”. `COc1ccccc1S(=O)(=O)Nc1ccc(-c2nnc3n2CCCCC3)cc1` was tested, and the AC50 was “inactive”. `CCOC(=O)CSc1nc2ccccc2c(=O)n1CC1CCC(C(=O)NCc2ccco2)CC1` (stereo not given) was tested, and the AC50 was 7.08 µM (active). With `CCS(=O)(=O)c1ccc(C(=O)Nc2ccccc2)c(Cl)c1Cl` the AC50 was 11.2 µM (active). For `O=C(C1CCN(S(=O)(=O)c2cccc3nsnc23)CC1)N1CCn2c1nc1ccccc12`, the AC50 was 10 µM (active). With `COc1cc(C2C(C#N)=C(N)N(Nc3ccccc3)C3=C2C(=O)CC(C)(C)C3)ccc1OCc1ccccc1` (stereo not given) the AC50 was 6.31 µM (active). With `N=C1[C@@H](O)[C@]2(I)c3ccccc3N3C(=N)[C@H](O)[C@@H]4c5ccccc5N1[C@@H]4[C@@H]32` the AC50 was 3.16 µM (active). For `CC(=O)NN1C(=O)c2ccc(Oc3cccc([N+](=O)[O-])c3)cc2C1=O`, the AC50 was 11.2 µM (active). With `Cc1ccc(-n2c(=O)c3sccc3n(CC(=O)NCc3ccco3)c2=O)cc1F` the AC50 was “inactive”. `COc1cccc(Cn2c(=O)c(CCc3ccccc3)nc3cnc(N4CCN(C)CC4)nc32)c1` was tested, and the AC50 was 7.94 µM (active). With `CCc1ccccc1NC(=O)C1C(c2ccccc2)C1(Cl)Cl` (stereo not given) the AC50 was 1.78 µM (active). `Cc1ccc(N2C(=O)CSC2c2cccnc2)cc1F` (stereo not given) was tested, and the AC50 was 20 µM (active). `COc1cccc([C@@H]2Oc3ccc(OC)cc3C(=O)[C@H]2O)c1` was tested, and the AC50 was 1 µM (active). In the case of `Cc1cnc(CNc2ncncc2-c2ccc3c(c2)OCO3)cn1`, the AC50 was “inactive”. In the case of `CCNc1ncc2nc(C)c(=O)n(C)c2n1`, the AC50 was “inactive”. For `COc1ccc(OC(=O)c2ccncc2)cc1`, the AC50 was 1.41 µM (active). With `O=C(Nc1cccc(Cl)c1)Nn1cnnc1` the activity, negative = inhibition was 11.3% [at 11.4 µM]. `O=C(O)C1(C(=O)O)CCN(S(=O)(=O)c2ccccc2)CC1` gave an activity, negative = inhibition of 16.2% [at 11.4 µM]. `CN(C)CCN(Cc1ccc(Cl)cc1)c1ccccn1` was tested, and the AC50 was 6.31 µM (active). In the case of `NS(=O)(=O)c1ccc(N=Nc2nc3[nH]c(=O)[nH]c(=O)c3[nH]2)cc1`, the activity, negative = inhibition was -0.933% [at 11.4 µM]. In the case of `CCOC(=O)c1[nH]c2cc(OC)c(OC)cc2c1NC(=O)c1ccc2c(c1)OCO2`, the AC50 was “inactive”. In the case of `Cc1ccc(S(=O)(=O)Nc2nc3ccccc3nc2N2CCc3ccccc3C2)cc1`, the AC50 was 5.01 µM (active). For `CO[C@H]1[C@@H](OC(N)=O)[C@H](O)[C@@H](Oc2ccc3c(O)c(NC(=O)c4ccc(O)c(CC=C(C)C)c4)c(=O)oc3c2C)OC1(C)C`, the AC50 was “inactive”. For `OC(COCc1ccccc1)Cn1cnc2ccccc21` (stereo not given), the AC50 was 14.1 µM (active). Work on `NCCNS(=O)(=O)c1ccc(N)cc1` yielded an activity, negative = inhibition of -4.78% [at 11.4 µM]. `O=C(Nc1nnc(-c2ccc(Cl)cc2)o1)Nc1ccccc1Cl` was tested, and the AC50 was “inactive”. For `Cc1ccc(-n2[nH]c(C)c(C=Nc3ccc4[nH]c(=O)[nH]c4c3)c2=O)cc1C`, the AC50 was “inactive”. In the case of `Nc1ccc(Sc2cnn(-c3ccccc3)c(=O)c2Cl)cc1`, the AC50 was 0.1 µM (active). In the case of `Cc1cccc(NC(=O)NNC(=O)c2cc(-c3ccccc3Cl)nc3ccccc23)c1`, the AC50 was 3.16 µM (active). With `Cc1oc(-c2ccccc2F)nc1CS(=O)(=O)CC(=O)NCCCN(C)C1CCCCC1` the AC50 was “inactive”. For `O=C(CCS(=O)(=O)c1cccc2nsnc12)NC1CCCCC1`, the AC50 was 11.2 µM (active). With `O=[N+]([O-])c1ccc(Cl)c(/C=N/N2CCN(Cc3ccccc3)CC2)c1` the AC50 was 17.8 µM (active). `CC(=O)Nc1ccc(S(=O)(=O)N=S(C)C)cc1` gave an activity, negative = inhibition of 14.7% [at 11.4 µM]. `Cc1noc(C)c1-c1nc(Nc2ccccc2)c2ccccc2n1` was tested, and the AC50 was “inactive”. `Cc1cccc(OCCSCc2nc3ccccc3[nH]2)c1` was tested, and the AC50 was 2.24 µM (active). With `CCOC(=O)C1CCN(c2c(NCc3ccc(C(=O)NCCC(C)C)cc3)c(=O)c2=O)CC1` the AC50 was 3.16 µM (active). Compound `CC[C@@H](c1ccccc1)n1c(=O)n2n(c1=O)[C@H]1[C@H](O)[C@H]3O[C@@H]3/C(=N/OC/C=C(\C)CCC=C(C)C)[C@@H]1CC2` has an activity, negative = inhibition of -35.5% [at 11.4 µM]. With `CCOc1ccccc1NC(=O)C(=O)NCC1CCCN1CC` (stereo not given) the AC50 was “inactive”. With `Cc1ccc(C(=O)NCCNc2ccc(Cl)cc2[N+](=O)[O-])o1` the AC50 was 7.94 µM (active). In the case of `c1ccc2c(NCCN3CCOCC3)nc(-c3ccoc3)nc2c1`, the AC50 was “inactive”. `CCOC(=O)CSC1=NC(=O)/C(=C\c2ccc(OC(C)=O)cc2)S1` was tested, and the AC50 was 15.8 µM (active). In the case of `Nc1nc(-c2ccccc2)c(-c2ccccc2)s1`, the AC50 was 8.91 µM (active). `Cc1nc2sc(C#N)c(N)c2c2c1CCCC2` was tested, and the AC50 was 11.2 µM (active). `COc1ncc2nc(C)c(=O)n(C3CC3)c2n1` was tested, and the AC50 was “inactive”. `CN(C)CCn1nnnc1SCC1=C(C(=O)O)N2C(=O)[C@@H](NC(=O)Cc3csc(N)n3)[C@@H]2SC1` was tested, and the activity, negative = inhibition was 16.7% [at 25.6 µM]. `c1cncc(CNc2ncncc2-c2ccc3c(c2)OCO3)c1` was tested, and the AC50 was 0.2 µM (active). `Cc1noc(C)c1COc1cccc(C(=O)OCC(=O)N2CC(=O)Nc3ccccc32)c1` was tested, and the AC50 was 3.16 µM (active). `CCN(CC)CCOc1ccc(/C(=C(\Cl)c2ccccc2)c2ccccc2)cc1` was tested, and the AC50 was “inactive”. `Cc1ccccc1OC1C(=O)N(Cc2ccc3c(c2)OCO3)C1c1sccc1C` (stereo not given) was tested, and the AC50 was 1.12 µM (active). `COC(=O)c1c(-c2cc(OC)c(OC)c(OC)c2)c2ccnc(OCc3ncccn3)c2c(=O)n1Cc1ccnc(C)c1` was tested, and the AC50 was “inactive”. For `Cc1noc(C)c1C(=O)N1CCC2(CCCN(C(=O)Nc3cccc(F)c3)C2)CC1`, the AC50 was “inactive”. Work on `CO[C@@H]1COC(=O)[C@H](C)NC(=O)[C@@H](C)COC(=O)CCC[C@H]1C` yielded an activity, negative = inhibition of 15.2% [at 11.4 µM]. In the case of `O=C1C2[C@@H](c3ccccc3)N[C@@H](c3ccccc3)C1[C@H](c1ccccc1)N[C@H]2c1ccccc1`, the activity, negative = inhibition was -2.21% [at 11.4 µM]. For `c1csc(CNc2nc(-c3ccc4c(c3)OCO4)nc3ccccc23)c1`, the AC50 was 3.16 µM (active). `COc1ccc(C(C(=O)NC2CCCC2)N(C(=O)c2snc(-c3ccc(F)cc3)c2N)c2ccccc2)cc1` (stereo not given) was tested, and the AC50 was “inactive”. With `O[C@@](CCN1CCCCC1)(c1ccccc1)C1CCCCC1` the AC50 was “inactive”. Work on `CCOC(=O)Oc1c(OC)cc(C(=O)O[C@H]2C[C@H]3CN4CCc5c([nH]c6cc(OC)ccc56)[C@@H]4C[C@H]3[C@@H](C(=O)OC)[C@@H]2OC)cc1OC` yielded an activity, negative = inhibition of 18.1% [at 25.6 µM]. In the case of `COc1ccc(-n2c(=O)c(-c3cccs3)nc3cnc(N4CCN(C)CC4)nc32)cc1`, the AC50 was “inactive”. Compound `CC(C)C(=O)N[C@@H]1CCCN1C(=O)/C=C\c1ccccc1` has an activity, negative = inhibition of -31.2% [at 11.4 µM]. In the case of `Cc1nc2cncnc2n(Cc2ccccc2)c1=O`, the AC50 was 0.158 µM (active). `Cc1cc(C)n(-c2ccc(F)cc2)c(=O)c1C(=O)O` was tested, and the AC50 was “inactive”. Work on `O[C@H](COc1ccccc1)CN1CCCCC1` yielded an activity, negative = inhibition of 3.88% [at 11.4 µM]. Work on `CC(C)=CCC/C(C)=C/CO/N=C1/[C@H]2O[C@@H]2[C@@H](O)[C@H]2[C@H]1CCn1c(=O)n(-c3ccccc3)c(=O)n12` yielded an activity, negative = inhibition of 18.2% [at 11.4 µM]. In the case of `COc1ccc(/C=C/C(=O)Oc2cccc(/C=N/NC(=O)COc3c(C)cccc3C)c2)cc1`, the AC50 was “inactive”. With `Cc1ccc(S(=O)(=O)N[C@H](CO)C(=O)O)cc1` the activity, negative = inhibition was -10.2% [at 11.4 µM].
